Hits are enriched below; roughly 2.4% of the tested compounds scored in any of these assays.
Pol kappa inh-1: qHTS for Inhibitors of Polymerase Kappa; DNA polymerase kappa (Homo sapiens), Q9UBT6; purified Pol kappa, fluorescent DNA synthesis assay, 10 min; Potency, µM (doses to about 107 µM), for inactives: at the highest dose activity, negative = inhibition, usual class: inhibitors; hit rate 0.53% among 400,000; AID 588579, 2011; note: % is set by controls: 0 for no effect and ±100 for the full control effect
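10 nM Pol kappa preincubated 15 min at room temperature with compounds, then reaction started with substrate at 50 nM final. Fluorescence read kinetically at 0 and 10 min; buffer-only wells served as negative control.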
Pol eta inh-1: qHTS for Inhibitors of Polymerase Eta; recombinant Pol eta, fluorescent DNA replication assay; Potency, µM (doses to about 114 µM), inactives show at the top dose activity change, negative = inhibition, actives largely listed as inhibitors; hit rate 1.2% among 390,000; AID 588591, 2011; note: % is set by controls: 0 for no effect and ±100 for the full control effect
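Fluorescent replication assay: 50 nM final substrate added after a 15 min room-temperature compound preincubation with 10 nM enzyme. Signal taken at 0 min and again at 10 min.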
FEN1 inh-1: qHTS Assay for the Inhibitors of Human Flap endonuclease 1 (FEN1); P39748; Recombinant FEN1 flap cleavage, fluorescence, 15 min; Potency, µM (highest dose often 114 µM), inactives show top-dose activity change, negative = inhibition, most hits filed as inhibitors; hit rate 0.35% among 390,000; AID 588795, 2011; note: % is set by controls: 0 for no effect and ±100 for the full control effect; nearly all actives have a fitted effect of over 65% in size
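Enzyme 10 nM, 15 min RT preincubation with compound; start with substrate 50 nM final; reads at 0 and 15 min; qHTS titration, four-parameter Hill fit.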
POLB inh: qHTS Assay for Inhibitors of DNA Polymerase Beta; P06746; Pol beta primer extension/strand displacement, fluorescence kinetic; Potency, µM (doses to about 114 µM), without a hit: at the top dose activity change, negative = inhibition, usual class: inhibitors; hit rate 1.3% among 340,000; AID 485314, 2010; note: % is set by controls: 0 for no effect and ±100 for the full control effect
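Preincubation: enzyme (10 nM) with compound, 15 min, RT. Reaction: substrate added to 50 nM final. Reads: 0 and 10 min. Analysis: normalized, Hill fit.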
WRN helicase inh: qHTS for Inhibitors of WRN Helicase; Bifunctional 3'-5' exonuclease/ATP-dependent helicase WRN (Homo sapiens), Q14191; WRN helicase unwinding, fluorescent forked duplex, kinetic; hit rate 0.46% among 360,000; Potency, µM (top dose mostly 114 µM), for the others: at the top dose activity change, negative = inhibition, hits mostly inhibitors; note: % is set by controls: 0 for no effect and ±100 for the full control effect; nearly all actives have a fitted effect of over 55% in size
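Enzyme (20 nM final) and test compound sit together 15 min at room temperature before substrate addition. Substrate is a single-forked duplex oligonucleotide (100 nM) labelled with fluorophore and quencher, with 2 mM ATP; helicase unwinding raises red fluorescence, read kinetically.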
Pol iota inh: qHTS for Inhibitors of Polymerase Iota; DNA polymerase iota (Homo sapiens), Q9UNA4; Pol iota fluorescent replication assay, 10 min; Potency, µM (top dose mostly 115 µM), for inactives: at the highest dose activity, negative = inhibition, usual class: inhibitors; hit rate 1% among 390,000
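Pol iota at 10 nM preincubated 15 min with compounds at room temperature; reaction started with fluorescent substrate, 50 nM final. Fluorescence read kinetically at 0 and 10 min; buffer-only wells as negative control.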
Pol kappa inh-2: qHTS for Inhibitors of Polymerase Kappa: Confirmatory Assay for Cherry-picked Compounds. shares compounds with Pol eta inh-1. purified Pol-kappa, fluorescent strand-displacement substrate. Potency, µM, usual class: inhibitors. hit rate 76% among 920
Pol eta inh-2: qHTS for Inhibitors of Polymerase Eta: Confirmatory Assay for Cherry-picked Compounds; shares compounds with Pol eta inh-1; Pol eta primer extension, TAMRA/BHQ fluorescence, 10 min; Potency, µM, actives largely listed as inhibitors; hit rate 64% among 2,600; AID 720502, 2013
FEN1 inh-2: qHTS Assay for the Inhibitors of FEN1: Confirmatory Assay for Cherry-picked Compounds; shares compounds with FEN1 inh-1; hit rate 79% among 880; FEN1 flap cleavage, TAMRA/BHQ2 fluorogenic DNA substrate; Potency, µM, usual class: inhibitors; note: nearly all actives have a fitted effect of over 60% in size
* marks the source's active call; other numbers are inactive results; u = inconclusive; x = no result given; [ ] = another dose, or the depositor's remark. Calls come from the whole dose curve; as a rule, active = well fitted curve in the direction sought with a large enough effect; inconclusive = small, poorly fitted or top-dose-only effect, or another doubt; inactive = no such curve, though single readings can be large; an effect the other way counts as inactive or inconclusive. Potency is the fitted concentration of half-maximal effect.

SMILES	Pol kappa inh-1	Pol eta inh-1	FEN1 inh-1	POLB inh	WRN helicase inh	Pol iota inh	Pol eta inh-2	FEN1 inh-2	others
CCCCn1c(N)c(N(CCC(C)C)C(=O)COC(=O)c2ccc([N+](=O)[O-])s2)c(=O)[nH]c1=O	-15%	u	-17%	x	-6%	79µM*	x	7.6*
N#CC(=C(/N)Sc1ccccc1N)/C(C#N)=C(\N)Sc1ccccc1N	-1%[19.4 µM]	x	x	x	x	x	x	x
CN(CC(=O)Nc1cccc(F)c1)C(=O)c1ccc(C(=O)c2ccccc2)cc1	-19%	-7%	-9%	x	1%	4%	x	x
O=[N+]([O-])c1ccc2c([N+](=O)[O-])ccc3c2c1CC3	x	14µM*	x	x	0%[11.6 µM]	x	76*	u
O=C(O)C(Cc1cc(I)c(O)c(I)c1)c1ccccc1 (stereo not drawn)	4%[19.4 µM]	x	x	x	x	x	x	x
COc1ccc(/C=N/NC(=O)c2[nH]c3ccc(Cl)cc3c2-c2ccccc2)c(C(=O)O)c1OC	-6%	79µM*	u	-20%	u	27%	38*	38*
CCN(CC)C(=O)c1cc(-c2ccc(Cl)cc2)on1	-10%	-7%	-1%	-29%	x	7%	x	x
Cc1nn(-c2ccccc2)c2c1cc1c(=O)[nH]c(=O)nc-1n2-c1cccc(Cl)c1	-20%	-4%	-3%	1%	x	11%	x	x
Cc1ccc(C(=O)/C=C/c2cc(Br)cc(Br)c2O)o1	-12%	50µM*	u	u	79µM*	u	u	85*
Cc1ccc(-n2c(O)c(C=Nc3ccccc3-c3n[nH]c(=S)[nH]c3=O)c3ccccc3c2=O)cc1C	u	32µM*	50µM*	u	79µM*	u	u	67*
COc1ccccc1N1C(=N)S/C(=C\c2ccc(-c3ccccc3C(=O)O)o2)C1=O	50µM*	14µM*	45µM*	79µM*	28µM*	20µM*	30*	u	Pol kappa inh-2=19*
O=C(CSc1ncccc1C(=O)Oc1ccccc1Cl)Nc1ccccc1Cl	-16%	-8%	-17%	0%	x	1%	x	x
COc1ccc(/C=c2\[nH]c(=O)/c(=C/c3ccc(OC)c(OC)c3)[nH]c2=O)cc1OC	-8%	x	-9%	x	x	11%	x	x
O=c1[nH]c2ccc(S(=O)(=O)N3CCN(S(=O)(=O)c4c(F)cccc4F)CC3)cc2[nH]c1=O	x	x	x	x	x	x	x	u	Pol kappa inh-2=53*
CCOc1ccc(C(=O)N2CCc3cc(OC)c(OC)cc3C2COc2ccc3c(C)cc(=O)oc3c2)cc1OCC (stereo not drawn)	-17%	-16%	-2%	4%	x	6%	x	x
O=C(Nc1ccc2[nH]c(=O)[nH]c2c1)c1ccc([N+](=O)[O-])o1	-13%	56µM*	-24%	x	-8%[11.6 µM]	u	u	43*	Pol kappa inh-2=u
O=C(O)CN1C(=O)/C(=C\c2cc(Br)ccc2OCc2ccc([N+](=O)[O-])cc2)SC1=S	71µM*	28µM*	u	28µM*	u	40µM*	u	85*	Pol kappa inh-2=27*
